# Reference: PubChem BioAssay (EPA / NIEHS)
# The source made the active and inactive calls. Rule for the calls: active = hit-call score of the fitted dose curve at least 0.9, where 1 is the maximum; inactive = score below 0.9.
# Read-out: Interleukin 17F (IL17F), IL17F (gene 112744)
# Test: BSK_BT_xIL17F: BioMAP Diversity Plus: BT Assay for Interleukin 17F (IL17F) Biomarker Activity (AID 2284243)
# Settings: primary human B cells with PBMC
# Method: BSK_BT is a cell-based, multiplexed-readout assay that uses B cell and peripheral blood mononuclear cells, a human vascular primary cell co-culture, with measurements taken at 24 hours after chemical dosing in a microplate: 96-well plate.BSK_BT_xIL17F is an assay component measured in the BSK_BT assay. It measures secreted IL-17F related to regulation of gene expression using LumineX xMAP technology.Data from the assay component BSK_BT_xIL17F was analyzed at the endpoint, BSK_BT_xIL17F, in the positive analysis fitting direction relative to DMSO as the negative control and baseline of activity. Using a type of cytokine quantitation reporter, gain or loss-of-signal activity can be used to understand protein changes. To generalize the intended target to other relatable targets, this assay endpoint is annotated to the 'cytokine' intended target family, where the subfamily is 'interleukins'.
# The levels of cell surface (or secreted, indicated by the prefix "s") biomarker endpoints were measured by ELISA. Overt cytotoxicity to cells in confluent adherent cultures (all systems other than the BT system) was assessed by measuring total protein levels using sulforhodamine B (SRB) staining in parallel cultures at the time of biomarker measurements, indicated as SRB endpoints. For proliferation assays for adherent cell types, individual cell types are cultured at sub-confluence and relative cell numbers quantified by SRB staining at time points optimized for each system (48 h: 3C and CASM3C systems; 72 h: BT and HDF3CGF systems; 96 h: SAg system). SRB was performed by staining cells with 0.1% SRB after fixation with 10% TCA and reading wells at 560 nm.Viability and proliferation of PBMC (T cells) was quantified by Alamar Blue reduction for the SAg and BT systems. For PBMC viability (referred to as PBMC Cytotoxicity within the assay endpoint names), cells were plated (75,000/well in a 96-well plate) and then chemical samples added for 1 h before addition of activators, SEB and TSST-1 (20 ng/mL final concentration each). Cells were incubated for 90 h. Then, Alamar Blue (20 uL/well) (Invitrogen, Cat DAL1100) was added for 6 h, and the plates were read with a fluorescence microplate reader at 546/580 nm (excitation/emission). For PBMC proliferation, cells were plated and activated as above but incubated for only 16 h prior to addition of Alamar Blue. Plates were read after 6 h.
Structure (SMILES),outcome,AC50
CC1(C)C2=CCCC(C)(C)[C@]23CC[C@H]1C3,inactive,–
C1=CC2C3C=CC(C3)C2C1 (stereo not drawn),inactive,–
CCCCCCCCCCCCCCCC(=O)OC/C=C(C)/C=C/C=C(C)/C=C/C1=C(C)CCCC1(C)C,inactive,–
CC(C)(N=C=O)c1cccc(C(C)(C)N=C=O)c1,inactive,–
Clc1cc(Cl)c(-c2c(Cl)c(Cl)cc(Cl)c2Cl)cc1Cl,inactive,–
C=C(C)[C@H]1CC=C(C)C(=O)C1,inactive,–
C=C(C)C(=O)OCCOCCOCCOC(=O)C(=C)C,inactive,–
O=C1c2ccccc2C(=O)c2c(O)ccc(O)c21,–,9.01 µM (active)
CC(=O)C1(C)CC2=C(CCCC2(C)C)CC1C (stereo not drawn),–,30.5 µM (active)
CCN(CC)C(=O)N(CC)CC,inactive,–
COc1ccc(CCN2CCC(Nc3nc4ccccc4n3Cc3ccc(F)cc3)CC2)cc1,–,6.67 µM (active)
Oc1c(Cl)cc(Cl)c(Cl)c1Cc1c(O)c(Cl)cc(Cl)c1Cl,–,9.92 µM (active)
Cc1cc(CCC(=O)OCCOCCOCCOC(=O)CCc2cc(C)c(O)c(C(C)(C)C)c2)cc(C(C)(C)C)c1O,inactive,–
CCC(C)c1cc([N+](=O)[O-])cc([N+](=O)[O-])c1OC(=O)OC(C)C (stereo not drawn),–,33.7 µM (active)
C[C@@H]1CCN(C(=O)[C@H](CCCN=C(N)N)NS(=O)(=O)c2cccc3c2NC[C@H](C)C3)[C@@H](C(=O)O)C1,inactive,–
C=C(C)C(=O)OCCOCCOCCOCCOC(=O)C(=C)C,inactive,–
c1ccc(Oc2ccccc2)cc1,inactive,–
c1ccc2cc(Nc3ccc(Nc4ccc5ccccc5c4)cc3)ccc2c1,inactive,–
CSCCC=O,inactive,–

Structure (SMILES),outcome,AC50
CN(c1nccc(=O)[nH]1)C1CCN(c2nc3ccccc3n2Cc2ccc(F)cc2)CC1,inactive,–
CC(=O)Nc1ccc(C(=O)CCl)cc1,–,3.15 µM (active)
IC(I)I,inactive,–
CCCCOC(=O)CCCCCCCC(=O)OCCCC,inactive,–
COc1ccc(OC)c(N=Nc2c(O)ccc3ccccc23)c1,–,5.41 µM (active)
O=C1OC2(c3ccccc31)c1ccc(O)c(Br)c1Oc1c2ccc(O)c1Br,inactive,–
C=C(C)C(=O)OCC(CC)(COC(=O)C(=C)C)COC(=O)C(=C)C,–,27.5 µM (active)
c1ccc(CCc2ccccc2)cc1,inactive,–
CC(=O)c1c(C)c([N+](=O)[O-])c(C(C)(C)C)c([N+](=O)[O-])c1C,–,20 µM (active)
CC(C=O)Cc1ccc(C(C)(C)C)cc1 (stereo not drawn),inactive,–
CC(C)(C)CC(C)(C)c1ccc(OCCOCC[N+](C)(C)Cc2ccccc2)cc1,–,8.64 µM (active)
CS(=O)(=O)c1ccc(C2=C(c3ccccc3)C(=O)OC2)cc1,inactive,–
O=C1OC[C@H](Cc2cccc(O)c2)[C@H]1Cc1cccc(O)c1,inactive,–
CN(C)C(=S)SC(=S)N(C)C,–,0.559 µM (active)
CCCCN(CCCC)C(=O)N(CCCC)CCCC,–,29 µM (active)
COc1cc(Cl)c(OC)cc1N,inactive,–
CC=Cc1ccc(OCC)c(O)c1,inactive,–
CN(C)C(=O)Nc1ccc(Oc2ccc(Cl)cc2)cc1,inactive,–
CCCCCC(C=O)=Cc1ccccc1,inactive,–
